# Unmarked numbers belong to inactive results. Inconclusive results are not listed. Where a call stands in place of a potency, no number is given. The source made the active and inactive calls. Unless noted, calls follow the shape of the full dose curve.
# What was measured:
# [1] = Nuclear factor erythroid 2-related factor 2/antioxidant responsive element (Nrf2/ARE) small molecule agonists: qHTS cell viability counter screen in human keratinocytes (AID 1919968; active = well fitted curve in the direction sought with a large enough effect in the repeat runs; an effect the other way counts as inactive or inconclusive; also: nearly all actives have a fitted effect of over 55% in size; also: potency is read from the fitted curve at half-maximal effect)
# In short: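 Cytotoxicity was multiplexed with the Nrf2/ARE luciferase assay in the same wells. Stably transfected HaCaT keratinocytes were treated with test compounds for 23 h at 37 C. Cell viability was then measured by CellTiter-Fluor fluorescence.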
# [2] = molecular target: Gonadotropin-releasing hormone receptor (Homo sapiens) (UniProt P30968); assay: Human gonadotropin-releasing hormone receptor (GnRHR) small molecule agonists, calcium flux assay in GnRHR-HEK293 cells (AID 1920063); also: nearly all actives have a fitted effect of over 35% in size; also: potency is read from the fitted curve at half-maximal effect
# Chain of Gonadotropin-releasing hormone receptor (Homo sapiens) (P30968 whole entry, looked up): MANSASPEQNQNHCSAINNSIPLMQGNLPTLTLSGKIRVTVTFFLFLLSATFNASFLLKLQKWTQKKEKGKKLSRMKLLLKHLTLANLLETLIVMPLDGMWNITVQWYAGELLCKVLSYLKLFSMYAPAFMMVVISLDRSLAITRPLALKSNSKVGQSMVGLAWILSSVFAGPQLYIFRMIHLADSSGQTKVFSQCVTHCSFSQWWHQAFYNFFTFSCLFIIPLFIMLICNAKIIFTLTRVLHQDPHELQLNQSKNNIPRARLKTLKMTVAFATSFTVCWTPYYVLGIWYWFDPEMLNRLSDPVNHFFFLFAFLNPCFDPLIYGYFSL
# In short: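 Agonist activity was measured as intracellular calcium flux in HEK293 cells engineered to stably express human GnRHR. After dye loading for 1 hour at 37 C, compounds in DMSO were added and fluorescence was followed for 3 minutes.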
# [3] = molecular target: KiSS-1 receptor (Homo sapiens) (UniProt Q969F8); assay: Human kisspeptin (KISS1R) small molecule agonists, calcium flux assay in KISS1R-HEK293 cells (AID 1920064; active = well fitted curve in the direction sought with a large enough effect in the repeat runs; an effect the other way counts as inactive or inconclusive; also: potency is read from the fitted curve at half-maximal effect)
# Chain of KiSS-1 receptor (Homo sapiens) (Q969F8 whole entry, looked up): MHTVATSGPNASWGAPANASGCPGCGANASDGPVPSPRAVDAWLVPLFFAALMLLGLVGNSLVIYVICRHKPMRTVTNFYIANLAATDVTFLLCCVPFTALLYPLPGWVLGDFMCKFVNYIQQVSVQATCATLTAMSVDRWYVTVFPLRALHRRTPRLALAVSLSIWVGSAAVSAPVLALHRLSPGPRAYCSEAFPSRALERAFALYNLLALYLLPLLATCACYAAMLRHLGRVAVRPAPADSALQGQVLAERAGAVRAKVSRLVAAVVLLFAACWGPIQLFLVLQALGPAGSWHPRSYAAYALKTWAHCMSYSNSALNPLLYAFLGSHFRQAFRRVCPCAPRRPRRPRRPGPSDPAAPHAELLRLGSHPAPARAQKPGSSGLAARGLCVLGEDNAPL
# In short: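 Agonist activity is monitored as intracellular calcium rise in engineered HEK293 cells carrying human KISS1R. Cells are dye-loaded for 1 h at 37 C before compound addition, and fluorescence is recorded for 3 min.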
# [4] = G protein-coupled receptor (GPCR) small molecule agonists, calcium flux assay: HEK293 wild type cell line counter screen (AID 1920065)
# In short: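 Seed cells, incubate 18 h (37 C, 5% CO2); add calcium dye, 1 h at 37 C; pin-transfer compounds, ATP control or DMSO; read fluorescence 480/540 nm each second for 3 min.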
# [5] = p53 small molecule agonists, cell-based qHTS assay with human liver microsomes: qHTS cell viability counter screen (AID 1963579); also: nearly all actives have a fitted effect of over 45% in size
# In short: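 Metabolically activated exposure: compounds, human liver microsomes and NADPH (0.5 mg/mL final apiece) were added to p53RE-bla cells seeded 5 h earlier, left 16 h at 37 C, and then assessed for viability by CellTiter-Glo luminescence.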
# [6] = p53 small molecule agonists, cell-based qHTS assay: qHTS cell viability counter screen (AID 1963581); also: nearly all actives have a fitted effect of over 45% in size
# In short: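 Viability was counter-screened in parallel with the p53 agonist reporter by measuring intracellular ATP luminescence in the same HCT-116 p53RE-bla wells after 16 h compound treatment at 37 C.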
# [7] = molecular target: 5-hydroxytryptamine receptor 2A (Homo sapiens) (UniProt P28223); assay: 5-hydroxytryptamine receptor 2A (HTR2A) small molecule antagonists, cell-based qHTS assay (AID 1963586); also: nearly all actives have a fitted effect of over 45% in size
# Chain of 5-hydroxytryptamine receptor 2A (Homo sapiens) (P28223 whole entry, looked up): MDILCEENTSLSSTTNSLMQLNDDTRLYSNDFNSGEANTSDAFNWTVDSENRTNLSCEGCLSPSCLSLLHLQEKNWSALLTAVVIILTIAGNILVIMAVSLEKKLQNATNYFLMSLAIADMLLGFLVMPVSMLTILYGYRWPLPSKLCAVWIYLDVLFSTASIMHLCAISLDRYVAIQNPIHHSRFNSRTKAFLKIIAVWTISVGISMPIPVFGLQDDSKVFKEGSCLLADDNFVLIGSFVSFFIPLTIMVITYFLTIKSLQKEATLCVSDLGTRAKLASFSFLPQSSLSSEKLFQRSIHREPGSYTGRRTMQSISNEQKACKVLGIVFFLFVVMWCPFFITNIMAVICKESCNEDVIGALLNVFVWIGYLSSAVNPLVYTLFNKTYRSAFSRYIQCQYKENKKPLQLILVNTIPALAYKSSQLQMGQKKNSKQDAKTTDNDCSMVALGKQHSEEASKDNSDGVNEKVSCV
# In short: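 CHO cells stably expressing human HTR2A were plated for 18 h at 37 C, then loaded with calcium dye for 1 h. Compounds were preincubated 5 min at room temperature before DOI (4 nM solution) was added. Kinetic fluorescence was read for 3 min.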
# [8] = molecular target: 5-hydroxytryptamine receptor 2A (Homo sapiens) (UniProt P28223); assay: 5-hydroxytryptamine receptor 2A (HTR2A) small molecule agonists, cell-based qHTS assay (AID 1963587); also: nearly all actives have a fitted effect of over 30% in size
# In short: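 Kinetic calcium-flux fluorescence (2 min, 1 sec intervals) after compound addition in agonist mode. HTR2A-CHO cells were cultured 18 h, then dye-loaded 1 h at 37 C.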
# [9] = molecular target: Muscarinic acetylcholine receptor M1 (Homo sapiens) (UniProt P11229); assay: Cholinergic receptor muscarinic 1 (CHRM1) small molecule antagonists, cell-based qHTS assay (AID 1963588); also: nearly all actives have a fitted effect of over 40% in size
# Chain of Muscarinic acetylcholine receptor M1 (Homo sapiens) (P11229 whole entry, looked up): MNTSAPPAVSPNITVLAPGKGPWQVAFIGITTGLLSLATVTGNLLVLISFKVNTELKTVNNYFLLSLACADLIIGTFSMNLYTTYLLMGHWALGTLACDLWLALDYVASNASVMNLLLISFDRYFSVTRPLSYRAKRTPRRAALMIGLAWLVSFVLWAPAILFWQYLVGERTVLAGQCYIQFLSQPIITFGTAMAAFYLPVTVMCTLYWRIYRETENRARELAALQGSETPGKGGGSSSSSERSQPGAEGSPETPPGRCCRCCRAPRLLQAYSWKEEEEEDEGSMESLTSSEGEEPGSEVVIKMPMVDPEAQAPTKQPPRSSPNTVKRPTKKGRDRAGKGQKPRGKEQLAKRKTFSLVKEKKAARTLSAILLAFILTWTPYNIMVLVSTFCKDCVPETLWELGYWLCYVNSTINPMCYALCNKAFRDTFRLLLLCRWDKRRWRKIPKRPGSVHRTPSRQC
# In short: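 Compounds were tested at 15 concentrations in three independent runs. Dye-loaded CHRM1-CHO cells were exposed 5 min at room temperature before stimulation by acetylcholine added at 50nM. Intracellular calcium was read kinetically on FDSS for 3 min.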
# [10] = cAMP Responsive Elements (CRE) small molecule antagonists, cell-based qHTS assay (AID 1963591; active = well fitted inhibition curve with a large enough effect in the signal ratio in the repeat runs, not every such curve was filed as active; the % refers to the signal ratio)
# In short: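 Cells (CRE-bla HEK 293T, DMEM with 10% dialyzed FBS and 25 mM HEPES) are seeded and incubated 18 h. Compounds are added with NKH477 agonist at 0.25 uM final for 3 h, then FRET substrate for 2 h.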
# [11] = molecular target: Beta-2 adrenergic receptor (Homo sapiens) (UniProt P07550); assay: Adrenergic beta2 receptor (ADRB2) small molecule agonists, cell-based qHTS assay (AID 1963593);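 also: CHO cells stably overexpressing human ADRB2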
# Chain of Beta-2 adrenergic receptor (Homo sapiens) (P07550 whole entry, looked up): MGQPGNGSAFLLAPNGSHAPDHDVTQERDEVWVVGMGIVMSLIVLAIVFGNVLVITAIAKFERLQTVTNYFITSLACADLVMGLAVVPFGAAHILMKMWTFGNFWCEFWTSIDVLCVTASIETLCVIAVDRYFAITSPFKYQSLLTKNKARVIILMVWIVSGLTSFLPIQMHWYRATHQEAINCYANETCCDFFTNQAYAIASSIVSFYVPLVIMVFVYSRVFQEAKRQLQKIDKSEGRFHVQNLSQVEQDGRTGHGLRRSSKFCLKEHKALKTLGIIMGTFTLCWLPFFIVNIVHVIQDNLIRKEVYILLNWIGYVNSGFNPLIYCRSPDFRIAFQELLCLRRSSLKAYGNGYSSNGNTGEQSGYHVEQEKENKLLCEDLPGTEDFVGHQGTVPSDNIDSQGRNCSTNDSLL
# In short: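 CHO cells stably over-expressing ADRB2 were plated overnight at 37C, then dosed with compounds plus a stimulation mix containing 100uM IBMX and 25uM Ro-20-1724 for 0.5hr at room temperature. cAMP was measured by HTRF competition, 1hr.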
# [12] = molecular target: D(2) dopamine receptor (Homo sapiens) (UniProt P14416); assay: Dopamine D2 receptor (DRD2) small molecule agonists, cell-based qHTS assay (AID 1963594); also: nearly all actives have a fitted effect of over 35% in size
# Chain of D(2) dopamine receptor (Homo sapiens) (P14416 whole entry, looked up): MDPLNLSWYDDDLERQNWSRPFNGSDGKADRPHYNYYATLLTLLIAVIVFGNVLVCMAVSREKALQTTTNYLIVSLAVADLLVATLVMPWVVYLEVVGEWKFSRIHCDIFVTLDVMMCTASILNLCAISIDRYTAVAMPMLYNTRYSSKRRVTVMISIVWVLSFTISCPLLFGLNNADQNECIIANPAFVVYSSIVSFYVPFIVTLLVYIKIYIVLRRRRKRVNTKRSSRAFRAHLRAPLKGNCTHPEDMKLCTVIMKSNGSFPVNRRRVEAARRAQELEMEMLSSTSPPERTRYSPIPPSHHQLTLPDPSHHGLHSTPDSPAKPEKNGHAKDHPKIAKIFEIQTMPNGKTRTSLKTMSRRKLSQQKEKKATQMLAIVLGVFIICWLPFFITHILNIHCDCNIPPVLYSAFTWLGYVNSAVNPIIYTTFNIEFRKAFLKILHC
# In short: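 cAMP accumulation in DRD2-HEK293 cells measured by HTRF after 1 h detection; compounds added 10 min before NKH477 (200nM […]) forskolin-analogue stimulation, 30 min at room temperature, with Ro20-1724 present at 0.1 mM final.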
# [13] = molecular target: D(2) dopamine receptor (Homo sapiens) (UniProt P14416); assay: Dopamine D2 receptor (DRD2) small molecule antagonists, cell-based qHTS assay (AID 1963595; active = well fitted inhibition curve with a large enough effect in the signal ratio in the repeat runs, with a control signal flat; the % refers to the signal ratio; also: potency is read from the fitted curve at half-maximal effect)
# In short: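 Antagonist mode in DRD2-HEK293 cells: after compound addition with 0.1 mM Ro20-1724, cells received quinpirole (12 nM) and NKH477 (200 nM) for 30 min at room temperature; HTRF cAMP read after 1 h detection.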
# [14] = molecular target: Muscarinic acetylcholine receptor M1 (Homo sapiens) (UniProt P11229); assay: Cholinergic receptor muscarinic 1 (CHRM1) small molecule agonists, cell-based qHTS assay (AID 1963589); also: nearly all actives have a fitted effect of over 35% in size
# In short: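 Cells were plated and incubated 18 h at 37 C/5% CO2, loaded with calcium dye for 1 h at 37 C, then treated with compounds in DMSO. Fluorescence was recorded kinetically at 1 sec intervals.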
# [15] = molecular target: Beta-2 adrenergic receptor (Homo sapiens) (UniProt P07550); assay: Adrenergic beta2 receptor (ADRB2) small molecule antagonists, cell-based qHTS assay (AID 1963592); also: series mostly up to about 92 µM; nearly all actives have a fitted effect of over 50% in size
# In short: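 Assay format: CHO-ADRB2 cells, 18-20hr seeding at 37C/5% CO2, then compound plus 1nM isoproterenol agonist mix for 0.5hr RT. Homogeneous time-resolved fluorescence cAMP detection after 1hr, expressed as 665/615 nm ratio.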
# [16] = p53 small molecule agonists, cell-based qHTS assay with rat liver microsomes: qHTS cell viability counter screen (AID 1963580); also: nearly all actives have a fitted effect of over 45% in size
# In short: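 Rat liver microsome (0.5 mg/mL final) and NADPH (0.5 mg/mL final) co-incubation with compounds for 16 h at 37 C on HCT-116 p53RE-bla cells; cytotoxicity taken from intracellular ATP luminescence.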
# [17] = p53 small molecule agonists, cell-based qHTS assay (AID 1963582; active = well fitted activation curve with a large enough effect in the signal ratio in the repeat runs, not every such curve was filed as active; the % refers to the signal ratio; also: potency is read from the fitted curve at half-maximal effect)
# In short: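 Cells carrying a p53-responsive bla reporter are treated with test compounds for 16 h at 37 C; beta-lactamase activity is then detected with LiveBLAzer B/G FRET substrate after 2 h at room temperature.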
# [18] = cAMP Responsive Elements (CRE) small molecule agonists, cell-based qHTS assay (AID 1963590)
# In short: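 Cells carrying a CRE-driven beta-lactamase reporter (HEK 293T) are seeded, incubated overnight (18 h), and treated with test compounds for 3 h at 37 C; reporter activity is then detected with a FRET substrate after 2 h at room temperature.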
# [19] = p53 small molecule agonists, cell-based qHTS assay with rat liver microsomes (AID 1963578)
# In short: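 Agonist mode in p53RE-bla reporter cells, with compounds co-incubated 16 h at 37 C alongside 0.5 mg/mL rat liver microsomes and 0.5 mg/mL NADPH (final), followed by a 2 h LiveBLAzer detection step.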
# [20] = p53 small molecule agonists, cell-based qHTS assay with human liver microsomes (AID 1963577);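 also: p53 response element beta-lactamase reporter cells with liver microsomes plus NADPH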
# In short: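 In this qHTS, p53 response-element beta-lactamase cells receive test compound together with a microsome/NADPH activating system (0.5 mg/mL final each) and are incubated 16 h at 37 C before LiveBLAzer fluorescence detection.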
smiles,measurement,setting,value
Nc1ccc2c(c1)Cc1ccccc1-2,Potency,[1],inactive
same,Potency,[2],inactive
same,Potency,[3],inactive
same,Potency,[4],inactive
same,Potency,[5],inactive
same,Potency,[6],inactive
same,Potency,[7],inactive
same,Potency,[8],inactive
same,Potency,[9],inactive
same,Potency,[10],inactive
same,Potency,[11],inactive
same,Potency,[12],inactive
same,Potency,[13],inactive
CN(C)C(=S)[S-].CN(C)C(=S)[S-].[Cu+2],Potency,[1],0.297 µM (active)
same,activity change,[2],"5.57% [at 11.8 µM, active compounds read high]"
same,activation,[3],0.935% [at 15.8 µM]
same,activation,[4],0.103% [at 11.8 µM]
same,"activity change, negative = cytotoxicity",[5],-25.4% [at 13.5 µM]
same,"activity, negative = inhibition",[7],13.6% [at 12.7 µM]
same,activation,[8],16.6% [at 15.9 µM]
same,"activity, negative = inhibition",[9],-2.33% [at 12.6 µM]
same,activation,[14],0.767% [at 15.8 µM]
same,"activity change, negative = inhibition",[10],-106% [at 18.9 µM]
same,"activity change, negative = inhibition",[15],0.898% [at 19 µM]
same,activation,[12],0.949% [at 19 µM]
same,"activity change, negative = inhibition",[13],2.62% [at 18.9 µM]
CCOP(=S)(OCC)SCCS(=O)(=O)CC,Potency,[1],inactive
same,Potency,[2],inactive
same,Potency,[3],inactive
same,Potency,[5],inactive
same,Potency,[16],inactive
same,Potency,[6],inactive
same,Potency,[17],inactive
same,Potency,[8],inactive
same,Potency,[9],inactive
same,Potency,[14],inactive
same,Potency,[18],inactive
same,Potency,[10],inactive
same,Potency,[15],inactive
same,Potency,[11],inactive
same,Potency,[12],inactive
same,Potency,[13],inactive
CN(C)S(=O)(=O)N(SC(F)(Cl)Cl)c1ccccc1,Potency,[1],13.7 µM (active)
same,Potency,[2],38.9 µM (active)
same,Potency,[3],54.9 µM (active)
same,Potency,[19],inactive
same,Potency,[6],inactive
same,Potency,[17],inactive
same,Potency,[13],5.45 µM (active)
CCCSP(=O)(OCC)SCCC,Potency,[1],inactive
same,Potency,[2],inactive
same,Potency,[3],inactive
same,Potency,[4],inactive
same,Potency,[5],inactive
same,Potency,[16],inactive
same,Potency,[7],inactive
same,Potency,[8],inactive
same,Potency,[9],inactive
same,Potency,[14],inactive
same,Potency,[15],inactive
same,Potency,[12],inactive
same,Potency,[13],inactive
ClC(Cl)C(Cl)(Cl)Cl,Potency,[1],inactive
same,Potency,[2],inactive
same,Potency,[3],inactive
same,Potency,[4],inactive
same,Potency,[5],inactive
same,Potency,[16],inactive
same,Potency,[6],inactive
same,Potency,[7],inactive
same,Potency,[8],inactive
same,Potency,[14],inactive
same,Potency,[18],inactive
same,Potency,[10],inactive
same,Potency,[12],inactive
same,Potency,[13],inactive
[Cl-].[Cl-].[Cl-].[Yb+3],Potency,[1],inactive
same,Potency,[2],inactive
same,Potency,[3],inactive
same,Potency,[4],inactive
same,Potency,[5],inactive
same,Potency,[16],inactive
same,Potency,[9],inactive
same,Potency,[14],inactive
same,Potency,[18],inactive
same,Potency,[10],inactive
same,Potency,[11],inactive
same,Potency,[12],inactive
same,Potency,[13],inactive
CCCCN(N=O)C(=N)N[N+](=O)[O-],Potency,[1],inactive
same,Potency,[2],inactive
same,Potency,[3],inactive
same,Potency,[20],inactive
same,Potency,[19],inactive
same,Potency,[5],inactive
same,Potency,[16],inactive
same,Potency,[6],inactive
same,Potency,[17],37.1 µM (active)
same,Potency,[7],inactive
same,Potency,[8],inactive
same,Potency,[9],inactive
same,Potency,[14],inactive
same,Potency,[10],inactive
same,Potency,[15],inactive
same,Potency,[12],inactive
same,Potency,[13],inactive
CCC/C(=N\OCC)C1=C(O)CC(CC(C)SCC)CC1=O (stereo unspecified),Potency,[1],inactive
same,Potency,[2],inactive
same,Potency,[4],inactive
same,Potency,[20],inactive
same,Potency,[19],inactive
same,Potency,[5],inactive
same,Potency,[16],inactive
same,Potency,[17],inactive
same,Potency,[7],inactive
same,Potency,[8],inactive
same,Potency,[9],inactive
same,Potency,[14],inactive
same,Potency,[15],inactive
same,Potency,[12],inactive
same,Potency,[13],inactive

# From PubChem BioAssay (Tox21)
